# Results as given in PubChem BioAssay (Tox21).
# Records with an inconclusive call do not appear. A call without a number means that no potency is given here. Unmarked numbers belong to inactive results. Activity calls are given as the source filed them. Calls come from the whole dose curve; as a rule, active = well fitted cell-killing curve with a large enough effect in the repeat runs; inconclusive = weak or mixed curves, or effect the other way; inactive = flat fitted curve, though single readings scatter.
# Legend:
# [1] = cAMP Responsive Elements (CRE) small molecule antagonists, cell-based qHTS assay: qHTS cell viability counter screen (AID 2060913); conditions: CRE-bla HEK293T viability, CellTiter-Glo luminescence, 5 h; series mostly up to 92.4 µM; note: nearly all actives have a fitted effect of over 40% in size
# Method in brief: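 Cytotoxicity counter screen multiplexed with the CRE-bla antagonist read: HEK293T cells in DMEM with dialyzed FBS and 25 mM HEPES were treated 3 hrs under 0.25 uM final NKH477, then viability measured by CellTiter-Glo luminescence.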
# [2] = cAMP Responsive Elements (CRE) small molecule agonists, cell-based qHTS assay: qHTS cell viability counter screen (AID 2060914); conditions: CRE-bla HEK293T viability, CellTiter-Glo luminescence, 5 h; series mostly up to 92.4 µM; note: nearly all actives have a fitted effect of over 50% in size
# Method in brief: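 Cytotoxicity was measured as ATP luminescence (CellTiter-Glo, 30 min at room temperature) in the same wells as the CRE-bla FRET read-out. HEK293T CRE-bla cells had 3 h compound exposure at 37C/5% CO2.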
smiles,measurement,setting,value
CCCCCCCCCCC[C@@H](C[C@@H]1OC(=O)[C@H]1CCCCCC)OC(=O)[C@H](CC(C)C)NC=O,Potency,[1],inactive
CCCCCCCC/C=C\CCCCCCCC(=O)OCCO,Potency,[1],inactive
same,Potency,[2],inactive
O=C(Nc1ccccc1)c1cc([N+](=O)[O-])ccc1Cl,Potency,[1],inactive
Nc1cc([N+](=O)[O-])ccc1C(=O)O,Potency,[1],inactive
same,Potency,[2],inactive
CC(C#N)(CCC(=O)O)N=NC(C)(C#N)CCC(=O)O (stereo unspecified),Potency,[1],inactive
O=C(c1ccco1)N1CCNCC1,Potency,[1],inactive
O=C(O)c1ccccc1OP(=O)(O)O,Potency,[1],inactive
C#C[C@]1(OC(C)=O)CC[C@H]2[C@@H]3CCC4=C/C(=N/O)CC[C@@H]4[C@H]3CC[C@@]21CC,Potency,[1],inactive
same,Potency,[2],inactive
CC(=O)c1cccc([N+](=O)[O-])c1,Potency,[1],inactive
CC(=O)O[C@@H]1C(=O)O[C@@H]2[C@H]1OC(=O)[C@@H]2OC(C)=O,Potency,[1],inactive
C[N+](C)(CCOc1ccccc1)Cc1cccs1,Potency,[1],inactive
same,Potency,[2],inactive
CC(C)(CO)[C@@H](O)C(=O)NCCCO,Potency,[1],inactive
same,Potency,[2],inactive
NC(=O)CC[C@@H]1NC(=O)[C@H](Cc2ccccc2)NC(=O)[C@H](Cc2ccc(O)cc2)NC(=O)CCSSC[C@@H](C(=O)N2CCC[C@H]2C(=O)N[C@@H](CCCN=C(N)N)C(=O)NCC(N)=O)NC(=O)[C@H](CC(N)=O)NC1=O,Potency,[1],inactive
same,Potency,[2],inactive
CC(=O)c1ccc2ccc3ccccc3c2c1,Potency,[1],inactive
O=C(c1ccc(O)c(O)c1)c1ccc(O)cc1O,Potency,[1],inactive
same,Potency,[2],inactive
CCCC(=O)O[C@]1(C(=O)CCl)[C@@H](C)C[C@H]2[C@@H]3CCC4=CC(=O)C=C[C@]4(C)[C@@]3(F)C(=O)C[C@@]21C,Potency,[1],inactive
O=C1NCC2(CCN(CCc3ccccc3)CC2)O1,Potency,[1],inactive
CCCCCCCOC(=O)c1ccccc1C(=O)OCCCCCCC,Potency,[1],inactive
same,Potency,[2],inactive
NCCNc1cccc2ccccc12,Potency,[1],inactive
same,Potency,[2],inactive
Cc1ccc(C(=O)Nc2ccc(S(=O)(=O)O)c3cc(S(=O)(=O)O)cc(S(=O)(=O)O)c23)cc1NC(=O)c1cccc(NC(=O)Nc2cccc(C(=O)Nc3cc(C(=O)Nc4ccc(S(=O)(=O)O)c5cc(S(=O)(=O)O)cc(S(=O)(=O)O)c45)ccc3C)c2)c1,Potency,[1],inactive
same,Potency,[2],inactive
CC(=O)Nc1ccc(S(N)(=O)=O)cc1,Potency,[1],inactive
same,Potency,[2],inactive
CCCC(=O)O[C@]1(C(=O)CO)CC[C@H]2[C@@H]3CCC4=CC(=O)CC[C@]4(C)[C@H]3[C@@H](O)C[C@@]21C,Potency,[1],inactive
same,Potency,[2],inactive
CC(=O)OC[C@H]1O[C@@H](OC(C)=O)[C@H](OC(C)=O)[C@@H]1OC(C)=O,Potency,[1],inactive
same,Potency,[2],inactive
CCNC(=O)C(C)OC(=O)Nc1ccccc1 (stereo unspecified),Potency,[1],inactive
same,Potency,[2],inactive
CC(C)=CC(=O)C=C(C)C,Potency,[1],inactive
same,Potency,[2],inactive
CCCCOC(=O)CC,Potency,[1],inactive
same,Potency,[2],inactive
Oc1ccc(N=Nc2ccccc2)cc1,Potency,[1],inactive
same,Potency,[2],inactive
C[N+](C)(C)CCO,Potency,[1],inactive
same,Potency,[2],inactive
COc1c2occc2cc2ccc(=O)oc12,Potency,[1],inactive
same,Potency,[2],inactive
C[C@]12CCC(=O)C=C1[C@@H]1C[C@@H]1[C@H]1[C@@H]3[C@@H]4C[C@@H]4[C@@]4(CCC(=O)O4)[C@@]3(C)CC[C@@H]12,Potency,[1],inactive
same,Potency,[2],inactive
[O-]/[N+](=N\O)c1ccccc1,Potency,[1],inactive
same,Potency,[2],inactive
O=C(OCCc1ccccc1)c1ccccc1,Potency,[1],inactive
same,Potency,[2],inactive
CCC(C)(O)CCCC(C)C (stereo unspecified),Potency,[1],inactive
same,Potency,[2],inactive
CSc1nnc(C(C)(C)C)c(=O)[nH]1,Potency,[1],inactive
same,Potency,[2],inactive
C=CCOC(=O)COCCC(C)C,Potency,[1],inactive
same,Potency,[2],inactive
O=[N+]([O-])c1cccc(C(F)(F)F)c1,Potency,[1],inactive
same,Potency,[2],inactive
CCOC(=O)/C=C(C)/C=C/C=C(C)/C=C/c1c(C)cc(OC)c(C)c1C,Potency,[1],inactive
same,Potency,[2],inactive
OC1CCCCC1c1ccccc1 (stereo unspecified),Potency,[1],inactive
same,Potency,[2],inactive
Nc1ccc(C(=O)Nc2ccccc2N)cc1,Potency,[1],inactive
same,Potency,[2],inactive
SCCSCCS,Potency,[1],inactive
same,Potency,[2],inactive
CC(C)(C)S,Potency,[1],inactive
same,Potency,[2],inactive
Cc1cc(C)c(N)c(Cl)c1,Potency,[1],inactive
same,Potency,[2],inactive
c1ccc2cc3c4ccccc4c4ccccc4c3cc2c1,Potency,[1],inactive
same,Potency,[2],inactive
CCCCCCCCCCCCO,Potency,[1],inactive
same,Potency,[2],inactive
COCCc1ccccn1,Potency,[1],inactive
same,Potency,[2],inactive
O=S(=O)(O)c1ccc2c(N=Nc3ccc(S(=O)(=O)O)c4ccccc34)c(O)c(S(=O)(=O)O)cc2c1,"viability change, negative = cytotoxic",[1],7.11% [at 8.39 µM]
same,"activity change, negative = cytotoxicity",[2],0.372% [at 8.39 µM]
CC/C=C(\C)C=O,Potency,[1],inactive
same,Potency,[2],inactive
CC1CCCO1 (stereo unspecified),Potency,[1],inactive
same,Potency,[2],inactive
CC1(C)C(O)C(C)(C)C1O (stereo unspecified),Potency,[1],inactive
same,Potency,[2],inactive
CC/C(=C(/CC)c1ccc(O)cc1)c1ccc(O)cc1,Potency,[1],inactive
same,Potency,[2],inactive
CC(C)(C)C(=O)/C=C/c1ccc(Cl)cc1,Potency,[1],inactive
same,Potency,[2],inactive
CC(C)(C)C(=O)OCOC(=O)C1N2C(=O)CC2S(=O)(=O)C1(C)C (stereo unspecified),Potency,[1],inactive
same,Potency,[2],inactive
C=CCCCCCCCCC(=O)OCCCC,Potency,[1],inactive
same,Potency,[2],inactive
COc1cc(C(C)C)ccc1C,"viability change, negative = cytotoxic",[1],0.655% [at 18.9 µM]
same,"activity change, negative = cytotoxicity",[2],-11.5% [at 18.9 µM]
CCCCC(CC)COC(=O)/C=C/c1ccc(OC)cc1 (stereo unspecified),Potency,[1],inactive
same,Potency,[2],inactive
CC(C)=CCC/C(C)=C/C=N/O,Potency,[1],inactive
same,Potency,[2],inactive
Cc1ccc2ccccc2c1[N+](=O)[O-],Potency,[1],inactive
same,Potency,[2],inactive
Cc1ccc(O)c([N+](=O)[O-])c1,Potency,[1],inactive
same,Potency,[2],inactive
